Assay results from the supplement of paper PMC8975748.
Structures can show the parent of a compound that is named as a salt.

test system: Saccharomyces cerevisiae BY4741 SeMeCo community; assay: z-score of subpopulation abundance vs DMSO median, subpopulation auxotrophic for UM; higher = larger share of this subpopulation than in DMSO controls; conditions: 10 µM; 24 h; SM minimal medium; subpopulation (auxotrophy): UM
How it was run: (§1)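 Scoring was based on each subpopulation's abundance, expressed as a z-score against the vehicle-well median. A Saccharomyces cerevisiae BY4741 community with four plasmids, each restoring one auxotrophy and encoding a distinct fluorescent protein, was pre-grown overnight to OD600 1.0, diluted to 0.3, and added at 70 µl to 384-well plates acoustically predosed with library drugs (10 µM final). It then grew 24 h in minimal SM medium before paraformaldehyde fixation and automated confocal microscopy, with single-auxotroph fluorescent strains setting thresholds and autofluorescence correction.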

| SMILES | z-score of subpopulation abundance |
| --- | --- |
| Cc1cc(-c2ccc(/N=N/c3ccc4c(S(=O)(=O)O)cc(S(=O)(=O)O)c(N)c4c3O)c(C)c2)ccc1/N=N/c1ccc2c(S(=O)(=O)O)cc(S(=O)(=O)O)c(N)c2c1O [Evans Blue] | -9.56 |
| NC[C@H]1O[C@H](O[C@H]2[C@H](O)[C@@H](O[C@H]3O[C@H](CO)[C@@H](O)[C@H](N)[C@H]3O)[C@H](N)C[C@@H]2N)[C@H](N)C[C@@H]1O [Tobramycin] | 0.54 |
| CCc1cccc2c3c([nH]c12)C(CC)(CC(=O)O)OCC3 (configuration not stated) [Etodolac] | -0.43 |
| CO[C@H]1C[C@@H]2CC[C@@H](C)[C@@](O)(O2)C(=O)C(=O)N2CCCC[C@H]2C(=O)O[C@H]([C@H](C)C[C@@H]2CC[C@@H](OP(C)(C)=O)[C@H](OC)C2)CC(=O)[C@H](C)/C=C(\C)[C@@H](O)[C@@H](OC)C(=O)[C@H](C)C[C@H](C)/C=C/C=C/C=C/1C [Ridaforolimus (Deforolimus, MK-8669)] | 12.7 |
| CC[C@@H]1/C=C(\C)C[C@H](C)C[C@H](OC)[C@H]2O[C@@](O)(C(=O)C(=O)N3CCCC[C@H]3C(=O)O[C@H](/C(C)=C/[C@@H]3CC[C@H](Cl)[C@H](OC)C3)[C@H](C)[C@@H](O)CC1=O)[C@H](C)C[C@@H]2OC [Pimecrolimus] | -0.8 |
| CC[N+](CC)(CC)CCOc1cccc(OCC[N+](CC)(CC)CC)c1OCC[N+](CC)(CC)CC [Gallamine Triethiodide] | 0.33 |
| CN1[C@@H](CC(=O)c2ccccc2)CCC[C@H]1C[C@H](O)c1ccccc1 [Lobeline hydrochloride] | 0.92 |
| CCC(C)n1ncn(-c2ccc(N3CCN(c4ccc(OCC5COC(Cn6cncn6)(c6ccc(Cl)cc6Cl)O5)cc4)CC3)cc2)c1=O (configuration not stated) [Itraconazole] | 11.4 |
| OC[C@H]1O[C@H](OCC2O[C@@H](O)[C@H](O)[C@@H](O)[C@@H]2O)[C@H](O)[C@@H](O)[C@H]1O (some centres not stated) [Melibiose] | 0.56 |
| C[N+](C)(C)CCO.[Cl-] [Choline Chloride] | 0.32 |
| COc1ccc(C(Cl)=C(c2ccc(OC)cc2)c2ccc(OC)cc2)cc1 [Chlorotrianisene] | 0.15 |
| COC(=O)C1=C(C#N)NC(C)=C(C(=O)OC(C)C)C1c1cccc([N+](=O)[O-])c1 (configuration not stated) [Nilvadipine] | -0.73 |
| CC(=O)O[C@]1(C(C)=O)CC[C@H]2[C@@H]3C[C@H](C)C4=CC(=O)CC[C@]4(C)[C@H]3CC[C@@]21C [Medroxyprogesterone acetate] | 0.34 |
| O=C(c1ccc(F)cc1)C1CCN(CCn2c(=O)[nH]c3ccccc3c2=O)CC1 [Ketanserin] | -0.54 |
| Cc1onc(-c2c(Cl)cccc2Cl)c1C(=O)N[C@@H]1C(=O)N2[C@@H]1SC(C)(C)[C@@H]2C(=O)O [Dicloxacillin Sodium] | -0.45 |
| C(=C\c1ccccc1)/CN1CCN(C(c2ccccc2)c2ccccc2)CC1 [Cinnarizine] | 1.3 |
| CCn1cc(C(=O)O)c(=O)c2cc(F)c(N3CCNCC3)cc21 [Norfloxacin] | -0.54 |
| CC1(C)S[C@@H]2[C@H](NC(=O)[C@H](NC(=O)N3CCN(S(C)(=O)=O)C3=O)c3ccccc3)C(=O)N2[C@H]1C(=O)O [Mezlocillin Sodium] | -0.36 |
| Cc1c(OCC(F)(F)F)ccnc1C[S@@+]([O-])c1nc2ccccc2[nH]1 [Dexlansoprazole] | -0.91 |
| Cc1nc(C)c(Cl)c(O)c1Cl [Clopidol] | -0.13 |
| O=C(CCCN1CCN(c2ccccn2)CC1)c1ccc(F)cc1 [Azaperone] | 0.85 |
| COc1ccc(C(=O)NCc2ccc(OCCN(C)C)cc2)cc1OC [Itopride hydrochloride] | 0.38 |
| CSCC1CN(/N=C/c2ccc([N+](=O)[O-])o2)C(=O)O1 (configuration not stated) [Nifuratel] | -7.21 |

test system: Saccharomyces cerevisiae BY4741 SeMeCo community; assay: z-score of subpopulation abundance vs DMSO median, subpopulation auxotrophic for HL; higher = larger share of this subpopulation than in DMSO controls; conditions: 10 µM; 24 h; SM minimal medium; subpopulation (auxotrophy): HL
How it was run: as §1

| SMILES | z-score of subpopulation abundance |
| --- | --- |
| CC(C(=O)O)c1ccc(C(=O)c2cccs2)cc1 (configuration not stated) [Suprofen] | -0.36 |
| COc1cccc2c1C(=O)c1c(O)c3c(c(O)c1C2=O)C[C@@](O)(C(=O)CO)C[C@@H]3O[C@H]1C[C@H](N)[C@H](O[C@@H]2CCCCO2)[C@H](C)O1 [Pirarubicin] | 0.37 |
| N=C(N)NC(=N)N1CCOCC1 [Moroxydine HCl] | -0.09 |
| CN1CCN(c2c(F)cc3c(=O)c(C(=O)O)cn4c3c2OCN4C)CC1 [Marbofloxacin] | -0.85 |
| CN1CCOC(c2ccccc2)c2ccccc2C1 (configuration not stated) [Nefopam HCl] | -0.63 |
| COc1ccc(C(C)=O)c(O)c1 [Paeonol] | -0.25 |
| Cc1ccc2c(Cl)cc(Cl)c(O)c2n1 [Chlorquinaldol] | 19.8 |
| NC[C@@H]1O[C@H](O[C@H]2[C@@H](O)[C@H](O[C@@H]3[C@@H](O)[C@H](N)C[C@H](N)[C@H]3O[C@H]3O[C@H](CO)[C@@H](O)[C@H](O)[C@H]3N)O[C@@H]2CO)[C@H](N)[C@@H](O)[C@@H]1O [Paromomycin Sulfate] | 0.39 |
| COc1cc(NS(=O)(=O)c2ccc(N)cc2)nc(OC)n1 [SulfadiMethoxine sodium] | -0.28 |
| CCN1CCN(c2cc3c(cc2F)c(=O)c(C(=O)O)cn3C2CC2)CC1 [Enrofloxacin] | -0.47 |
| O=C1CN(/N=C/c2ccc(-c3ccc([N+](=O)[O-])cc3)o2)C(=O)N1 [Dantrolene sodium] | 1.35 |
| Cc1cc(-c2ccc(/N=N/c3ccc4c(S(=O)(=O)O)cc(S(=O)(=O)O)c(N)c4c3O)c(C)c2)ccc1/N=N/c1ccc2c(S(=O)(=O)O)cc(S(=O)(=O)O)c(N)c2c1O [Evans Blue] | 8.09 |
| NC[C@H]1O[C@H](O[C@H]2[C@H](O)[C@@H](O[C@H]3O[C@H](CO)[C@@H](O)[C@H](N)[C@H]3O)[C@H](N)C[C@@H]2N)[C@H](N)C[C@@H]1O [Tobramycin] | -0.46 |
| CO[C@H]1C[C@@H]2CC[C@@H](C)[C@@](O)(O2)C(=O)C(=O)N2CCCC[C@H]2C(=O)O[C@H]([C@H](C)C[C@@H]2CC[C@@H](OP(C)(C)=O)[C@H](OC)C2)CC(=O)[C@H](C)/C=C(\C)[C@@H](O)[C@@H](OC)C(=O)[C@H](C)C[C@H](C)/C=C/C=C/C=C/1C [Ridaforolimus (Deforolimus, MK-8669)] | 13.8 |
| CC1=CC[C@@](O)(C(C)C)CC1 [Terpinen-4-ol] | -0.57 |
| CC[C@@H]1/C=C(\C)C[C@H](C)C[C@H](OC)[C@H]2O[C@@](O)(C(=O)C(=O)N3CCCC[C@H]3C(=O)O[C@H](/C(C)=C/[C@@H]3CC[C@H](Cl)[C@H](OC)C3)[C@H](C)[C@@H](O)CC1=O)[C@H](C)C[C@@H]2OC [Pimecrolimus] | 4.57 |
| CC[N+](CC)(CC)CCOc1cccc(OCC[N+](CC)(CC)CC)c1OCC[N+](CC)(CC)CC [Gallamine Triethiodide] | -1.15 |

| SMILES | z-score of subpopulation abundance |
| --- | --- |
| CN1[C@@H](CC(=O)c2ccccc2)CCC[C@H]1C[C@H](O)c1ccccc1 [Lobeline hydrochloride] | -0.13 |
| CCC(C)n1ncn(-c2ccc(N3CCN(c4ccc(OCC5COC(Cn6cncn6)(c6ccc(Cl)cc6Cl)O5)cc4)CC3)cc2)c1=O (configuration not stated) [Itraconazole] | 17.3 |
| C[N+](C)(C)CCO.[Cl-] [Choline Chloride] | -0.62 |
| COC(=O)C1=C(C#N)NC(C)=C(C(=O)OC(C)C)C1c1cccc([N+](=O)[O-])c1 (configuration not stated) [Nilvadipine] | -0.05 |
| CC(=O)O[C@]1(C(C)=O)CC[C@H]2[C@@H]3C[C@H](C)C4=CC(=O)CC[C@]4(C)[C@H]3CC[C@@]21C [Medroxyprogesterone acetate] | -0.1 |
| O=C(c1ccc(F)cc1)C1CCN(CCn2c(=O)[nH]c3ccccc3c2=O)CC1 [Ketanserin] | 0.13 |
| Cc1onc(-c2c(Cl)cccc2Cl)c1C(=O)N[C@@H]1C(=O)N2[C@@H]1SC(C)(C)[C@@H]2C(=O)O [Dicloxacillin Sodium] | -0.68 |
| C(=C\c1ccccc1)/CN1CCN(C(c2ccccc2)c2ccccc2)CC1 [Cinnarizine] | 0.34 |
| C=CC[N+]1([C@H]2C[C@H]3[C@@H]4CC[C@H]5C[C@H](O)[C@@H](N6CCOCC6)C[C@]5(C)[C@H]4CC[C@]3(C)[C@H]2OC(C)=O)CCCC1 [Rocuronium Bromide] | -0.71 |
| CCn1cc(C(=O)O)c(=O)c2cc(F)c(N3CCNCC3)cc21 [Norfloxacin] | 0.28 |
| CN1CCC(=C2c3ccccc3CCc3sccc32)CC1 [Pizotifen Malate] | 0.05 |
| CC1(C)S[C@@H]2[C@H](NC(=O)[C@H](NC(=O)N3CCN(S(C)(=O)=O)C3=O)c3ccccc3)C(=O)N2[C@H]1C(=O)O [Mezlocillin Sodium] | -0.55 |
| Cc1c(OCC(F)(F)F)ccnc1C[S@@+]([O-])c1nc2ccccc2[nH]1 [Dexlansoprazole] | 0.7 |
| Cc1nc(C)c(Cl)c(O)c1Cl [Clopidol] | 0.28 |
| O=C(CCCN1CCN(c2ccccn2)CC1)c1ccc(F)cc1 [Azaperone] | -0.42 |
| COc1ccc(C(=O)NCc2ccc(OCCN(C)C)cc2)cc1OC [Itopride hydrochloride] | -0.33 |
| CSCC1CN(/N=C/c2ccc([N+](=O)[O-])o2)C(=O)O1 (configuration not stated) [Nifuratel] | 4.21 |
